Screening data: PubChem, National Center for Advancing Translational Sciences (NCATS)
This is a sample that favours compounds with a hit; in the whole collection about 9.2% have one here.
LMNA splice mod: modulators of lamin A splicing. HeLa LMNA splicing GFP/RFP minigene ratio, 48 h. Potency, µM (top dose mostly 46.1 µM), hits mostly inhibitors. actives 0.01% (n = 200,000); active = well fitted inhibition curve with a large enough effect in the signal ratio, with a control signal flat, not every such curve was filed as active; inconclusive = small, poorly fitted or top-dose-only effect, or effect the other way, or a change in a side signal; the % refers to the signal ratio
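S3 HeLa cells stably expressing lamin A-EGFP splicing minigene plus DsRed2, 600 cells/well, 48 h compound exposure at 37C. Laser-scanning cytometry; analysed as GFP (500-530 nm)/RFP (575-640 nm) total intensity ratio; 0.5% DMSO vehicle.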
KDM4E inh: blocks human JMJD2E demethylase activity; Potency, µM (doses to about 57.1 µM), actives largely listed as inhibitors; actives 1.6% (n = 230,000); JMJD2E catalytic domain, FDH-coupled NADH fluorescence (FDH is formaldehyde dehydrogenase); also: nearly all actives have a fitted effect of over 50% in size
Target sequence (B2RXH2 1-337 limits assumed): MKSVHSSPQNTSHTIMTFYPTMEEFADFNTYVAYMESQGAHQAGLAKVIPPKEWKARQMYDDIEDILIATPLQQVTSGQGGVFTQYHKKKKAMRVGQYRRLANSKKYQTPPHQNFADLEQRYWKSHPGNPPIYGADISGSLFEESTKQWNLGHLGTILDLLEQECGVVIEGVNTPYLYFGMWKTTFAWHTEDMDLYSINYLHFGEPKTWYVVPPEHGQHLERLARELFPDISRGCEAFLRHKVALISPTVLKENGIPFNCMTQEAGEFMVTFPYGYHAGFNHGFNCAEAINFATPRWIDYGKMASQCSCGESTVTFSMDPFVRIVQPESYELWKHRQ
HTT ATP protect: protects HTT-Q103 PC12 cells, measured by ATP; actives 0.14% (n = 230,000); Potency, µM (series often up to 56.4 µM), hits mostly activators; PC12 HTT-Q103 induced, cytoprotection, ATP luminescence, 40 h; active = well fitted curve in the direction sought with a large enough effect; inconclusive = small, poorly fitted or top-dose-only effect, or another doubt; inactive = no such curve, though single readings can be large; an effect the other way counts as inactive or inconclusive; also: nearly all actives have a fitted effect of over 45% in size
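PC12 cells stably carrying ecdysone-inducible Htt exon 1 (Q103)–GFP were induced with 100 nM tebufenozide (final) alongside library compounds in a dose series. Cytoprotection was scored as retained ATP by ATPlite luminescence.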
HTT aggregate: mutant huntingtin aggregation inhibition; AID 1688; actives 1.1% (n = 220,000); Potency, µM (highest dose often 46.1 µM), hits mostly inhibitors; PC12 HttQ103-GFP aggregates, Acumen cytometry, 40 h; active = well fitted curve in the direction sought with a large enough effect; inconclusive = small, poorly fitted or top-dose-only effect, or another doubt; inactive = no such curve, though single readings can be large; an effect the other way counts as inactive or inconclusive; also: nearly all actives have a fitted effect of over 60% in size
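Inducible Q103 Huntingtin exon 1–GFP PC12 line, 1500 cells/well in phenol red free DMEM with 5% equine and 5% calf serum. Tebufenozide 100 nM induced expression; compounds titrated; aggregates quantified by cytometry.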
HPGD inh: blocks human HPGD enzyme activity. P15428. purified HPGD, NADH fluorescence kinetic, PGE2 substrate. Potency, µM, most hits filed as inhibitors. actives 4.3% (n = 150,000). AID 894
Target sequence (P15428 whole entry, looked up): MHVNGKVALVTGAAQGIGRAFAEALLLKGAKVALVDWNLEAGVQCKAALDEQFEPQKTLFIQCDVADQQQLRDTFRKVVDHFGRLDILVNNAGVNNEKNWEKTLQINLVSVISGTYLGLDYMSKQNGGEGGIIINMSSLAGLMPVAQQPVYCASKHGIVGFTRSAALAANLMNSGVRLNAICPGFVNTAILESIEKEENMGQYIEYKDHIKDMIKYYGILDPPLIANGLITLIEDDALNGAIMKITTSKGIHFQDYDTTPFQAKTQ
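20 nM HPGD preincubated 15 min at room temperature with compound in 50 mM Tris-HCl pH 8, 0.01% Tween 20. Started with 1 mM NAD+ and 30 uM prostaglandin E2; NADH fluorescence (360/450 nm) read 5 times over 30-s intervals, last minus first.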
ALDH1A1 block: inhibitors of human aldehyde dehydrogenase 1A1 | P00352 | Purified ALDH1A1, NADH fluorescence, propionaldehyde substrate | Potency, µM (doses to about 75.3 µM), most hits filed as inhibitors | actives 7.3% (n = 220,000)
Of the large screens only hits and unclear results are named; the others gave an inactive call. Unless noted, calls follow the shape of the dose curve; as a rule, active = well fitted inhibition curve with a large enough effect (not every such curve was filed as active); inconclusive = small, poorly fitted or top-dose-only effect, or another doubt; inactive = no such curve, though single readings can be large or run the other way.

COC(=O)c1ccc(C(NC(=O)OCc2ccccc2)/C(C)=C/[C@@H](C)C(=O)N(C)Cc2cccnc2)cc1 (some centres not stated)	none (no result: LMNA splice mod, HTT aggregate)
C=C1/C(=C\C=C2/CCC[C@]3(C)C([C@H](C)CCCC(C)(C)O)CC[C@@H]23)C[C@@H](O)C[C@@H]1O (some centres not stated)	HTT ATP protect inconclusive (no result: LMNA splice mod, KDM4E inh, HTT aggregate, HPGD inh)
CO[C@H]1COC(=O)C/C=C\[C@@H](C)COC(=O)[C@@H](C)NC(=O)C/C=C\[C@@H]1C	none (no result: LMNA splice mod, KDM4E inh, HTT aggregate, HPGD inh)
CC(C)(C)C(=O)NC(=S)Nc1cc(C(F)(F)F)ccc1N1CCOCC1	ALDH1A1 block 18.9µM
O=C(NCCc1cccs1)C1CC(c2c(Cl)cccc2Cl)=NO1 (configuration not stated)	HTT aggregate inconclusive, HPGD inh 14.1µM
Cc1cccc2cc(C(c3nnnn3CC3CCCO3)N3CCCc4ccccc43)c(=O)[nH]c12 (configuration not stated)	ALDH1A1 block 1.12µM
COc1ccc(S(=O)(=O)c2ccc(OC)cc2)cc1	none
COCCn1nnnc1CN1CCC(NC(=O)c2ccc(Br)cc2)CC1	none
Cc1ccc(-c2c(C(=O)N3CCOCC3)oc(=O)c3ccccc23)cc1	ALDH1A1 block 1.58µM
CC(=O)N1CCC2(CC1)CN(Cc1ccccc1)C2	none (no result: LMNA splice mod, KDM4E inh, HTT aggregate)
O=C(c1ccc2c(Cl)c3c(nc2c1)CCCC3)N1CCN(c2ccc(F)cc2)CC1	LMNA splice mod inconclusive (no result: HTT ATP protect)
O=C(/C=C/c1ccccc1)c1ccc(NC2=NCCCS2)cc1	HPGD inh 14µM (no result: HTT ATP protect)
CCN1CCN(C(=O)Cn2c(-c3cccs3)cc3cc(Cl)ccc32)CC1	none (no result: KDM4E inh, HTT ATP protect, HTT aggregate, HPGD inh, ALDH1A1 block)
COc1c(C)cc(C(=O)C2CCCN(C(=O)/C=C/c3ccccn3)C2)cc1C (configuration not stated)	ALDH1A1 block 14µM (no result: LMNA splice mod, HPGD inh)
COc1ccc(NC(=O)CN2CCN(CC(=O)Nc3ccc(OC)c(OC)c3)CC2)cc1	ALDH1A1 block inconclusive
CCCCCCCCCC(=O)N[C@@H](CN1CCOCC1)[C@@H](O)c1ccccc1	none (no result: LMNA splice mod, KDM4E inh, HTT aggregate, HPGD inh, ALDH1A1 block)
C/C(CC1CC2=C(CC1(C)C)C(C)(C)CCC2)=N\NC(N)=S (configuration not stated)	LMNA splice mod inconclusive, HPGD inh inconclusive, ALDH1A1 block 13µM
O=c1nc2n(c3c4c(sc13)CCC4)CCC2	ALDH1A1 block 18µM
CC1(C)CC(=O)C(/C=N/c2ncccc2C(=O)O)=C(O)C1	HPGD inh inconclusive, ALDH1A1 block 13µM
O=C(O)CCC(=O)Nc1nnc(C(F)(F)F)s1	none
O=C(Nc1ccccc1Cl)c1ccc(-c2ccccn2)s1	none (no result: LMNA splice mod, HPGD inh, ALDH1A1 block)
CCOc1ccc(CN(C)CC(=O)Nc2ccc(N3CCOCC3)cc2)cc1OC	none
COc1cc(NC(=O)CN2C(=O)NC(c3ccccc3)(c3ccccc3)C2=O)c(C)cc1[N+](=O)[O-]	ALDH1A1 block inconclusive
Cc1ccc(NC(=O)CCCn2c(=O)c3cccn3c3ccccc32)cc1C	none (no result: KDM4E inh, HTT ATP protect, HTT aggregate, HPGD inh, ALDH1A1 block)
COc1cccc(C(=O)/C=C/c2ccc(N3CCCCC3)c([N+](=O)[O-])c2)c1	LMNA splice mod inconclusive, ALDH1A1 block 14.1µM
C=CCOC(=O)C1(C(NC(=O)OC)c2ccccc2)C(=O)Cc2ccccc21 (configuration not stated)	HTT ATP protect inconclusive, ALDH1A1 block 4.5µM (no result: LMNA splice mod, HTT aggregate)
COc1ccccc1CNc1ccnc(-c2ccccc2C(F)(F)F)n1	none (no result: HTT aggregate)
CO[C@H]1COC(=O)C/C=C\[C@@H](C)[C@H](OC)COC(=O)[C@H]2CCCN2C(=O)C/C=C\[C@@H]1C	none (no result: LMNA splice mod, KDM4E inh, HTT aggregate, HPGD inh)
Cc1ccc(NC(=S)NNC(=O)c2nn(C)cc2Cl)cc1	KDM4E inh 20µM
O=[N+]([O-])c1ccc(N2CCN(CCOCCO)CC2)c([N+](=O)[O-])c1	KDM4E inh 10µM, ALDH1A1 block inconclusive (no result: HPGD inh)
COc1ccc2c(c1)c1ccccc1n2C	KDM4E inh inconclusive, HTT aggregate 13µM, HPGD inh inconclusive, ALDH1A1 block inconclusive
COc1ccc(C)cc1NC(=O)C(Sc1nncn1C)c1ccccc1 (configuration not stated)	none (no result: LMNA splice mod, HTT ATP protect, HPGD inh)
COc1ccccc1Nc1nc(C)cs1	ALDH1A1 block 18µM
Cc1cc(C(c2nnnn2Cc2ccccc2)N2CCOCC2)c(C)n1-c1ccc2c(c1)OCO2 (configuration not stated)	KDM4E inh inconclusive, ALDH1A1 block 12.6µM
Cc1cccc(NC(=O)CSc2nnc([C@@H]3CCCN3C(=O)OC(C)(C)C)o2)c1C	LMNA splice mod inconclusive, ALDH1A1 block 3.55µM
O=C(NCCc1ccc(Cl)cc1)C(=O)NCC(c1cccs1)S(=O)(=O)c1ccccc1 (configuration not stated)	none (no result: KDM4E inh, HTT ATP protect, HTT aggregate, HPGD inh, ALDH1A1 block)
O=C(c1ccco1)N1CCN(c2nc3ccsc3c(=O)s2)CC1	HTT aggregate inconclusive, HPGD inh inconclusive, ALDH1A1 block 12.6µM
CCN(CC)C(=O)Cn1c(=O)cc(C)c2c(C)nn(C)c21	none (no result: KDM4E inh, HTT ATP protect, HTT aggregate, HPGD inh, ALDH1A1 block)
O=C(C1CCN(CCCc2ccccc2)CC1)N1CCCCC1	ALDH1A1 block 14.1µM
CCN1CCN(C(=O)NCc2ccccc2)CC1	KDM4E inh inconclusive (no result: LMNA splice mod, HPGD inh, ALDH1A1 block)
CCOC(=O)Cn1nnnc1C(CC)N(Cc1cccs1)Cc1cc2cc(C)ccc2[nH]c1=O (configuration not stated)	HPGD inh inconclusive, ALDH1A1 block inconclusive
CCc1nc(SCC(=O)c2ccc(C)c(C)c2)n[nH]1	KDM4E inh inconclusive, HPGD inh inconclusive, ALDH1A1 block inconclusive
COc1ccc(Nc2nc(OC)nc(N3CCOCC3)n2)cc1	none (no result: LMNA splice mod, HPGD inh)
COc1ccc2c(=O)c3c(=O)n(Cc4ccco4)c(-c4ccccc4)nc3oc2c1	ALDH1A1 block 22µM
O=C(C1CCCN(Cc2cccnc2)C1)N1CCCCC1 (configuration not stated)	HTT aggregate inconclusive, ALDH1A1 block 5.01µM (no result: HPGD inh)
CCOC(=O)c1c(-c2ccccc2)csc1NC(=O)CCN1CCOCC1	LMNA splice mod inconclusive, ALDH1A1 block 28µM
Cc1c(Cl)cccc1-n1ncc(C(=O)N2CCc3ccccc3C2)c1C1CCN(C(=O)OC(C)(C)C)CC1	none (no result: KDM4E inh, HTT ATP protect, HTT aggregate, HPGD inh, ALDH1A1 block)
CS(=O)(=O)N1CCC2(CCN(C(=O)Nc3cccc(C#N)c3)CC2)CC1	none (no result: LMNA splice mod, KDM4E inh, HTT aggregate)
S=c1[nH]nc(CSc2nc3ccccc3s2)n1C1CCCCC1	LMNA splice mod inconclusive, HTT aggregate inconclusive, HPGD inh 7.1µM, ALDH1A1 block 3.2µM
CC(C)c1ccc(-n2cnn(-c3ncccc3[N+](=O)[O-])c2=O)cc1	ALDH1A1 block 14.1µM (no result: LMNA splice mod, HPGD inh)
O=C(COc1ccc(Br)cc1Cl)NC1CCCCC1	LMNA splice mod inconclusive, HPGD inh 11µM
